Assay results: PubChem BioAssay (Tox21)
Records with an inconclusive call do not appear. Activity calls are given as the source filed them. Unless noted, calls come from the whole dose curve; as a rule, active = well fitted curve in the direction sought with a large enough effect in the repeat runs; inconclusive = weak or mixed curves; inactive = no such curve, though single readings can be large; an effect the other way counts as inactive or inconclusive. Where a SMILES comes first, the peptide text is derived from it.

Legend:
[1] = qHTS assay to identify small molecule antagonists of the estrogen receptor beta (ER-beta) signaling pathway - cell viability counter screen (AID 1259382);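 note: HEK293T cells carrying ER-beta-UAS-bla reporter stimulated with estradiol; series mostly up to about 92 µM; nearly all actives have a fitted effect of over 55% in size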
Method in brief: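 Luminescent ATP read-out (CellTiter-Glo, 30 min, RT) taken in the same wells as the bla reporter assay. HEK293T ER-beta-UAS-bla cells in 2% charcoal-stripped FBS were exposed to compounds with 1nM E2 for 16 hr at 37C.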

[2] = molecular target: Estrogen receptor (Homo sapiens) (UniProt P03372); assay: qHTS assay to identify small molecule agonists of the estrogen receptor alpha (ER-alpha) signaling pathway in the presence of an antagonist (AID 1259383; calls by dose curve; note: top concentration of the series differs between compounds; nearly all actives have a fitted effect of over 15% in size)
Estrogen receptor (Homo sapiens), sequence (P03372 whole entry, looked up): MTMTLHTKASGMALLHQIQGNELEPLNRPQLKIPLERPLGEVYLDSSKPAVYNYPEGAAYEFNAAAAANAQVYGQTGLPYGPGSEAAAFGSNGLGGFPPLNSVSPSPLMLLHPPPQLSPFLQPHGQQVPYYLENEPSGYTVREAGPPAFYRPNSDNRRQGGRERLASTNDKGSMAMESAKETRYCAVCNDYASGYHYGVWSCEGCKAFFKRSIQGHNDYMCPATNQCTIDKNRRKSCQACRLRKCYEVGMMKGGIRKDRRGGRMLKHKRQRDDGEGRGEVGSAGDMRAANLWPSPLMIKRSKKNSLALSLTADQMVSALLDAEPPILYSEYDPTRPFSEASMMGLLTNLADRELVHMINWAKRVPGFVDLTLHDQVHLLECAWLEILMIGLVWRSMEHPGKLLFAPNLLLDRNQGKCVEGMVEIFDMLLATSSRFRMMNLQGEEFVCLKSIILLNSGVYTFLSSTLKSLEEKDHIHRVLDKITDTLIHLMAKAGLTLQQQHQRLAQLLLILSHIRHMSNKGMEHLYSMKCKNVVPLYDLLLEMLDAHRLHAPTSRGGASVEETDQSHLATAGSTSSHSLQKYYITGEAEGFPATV
Method in brief: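 Luciferase luminescence (ONE-Glo, 30min at room temperature) measured in VM7Luc4E2 cells after 22hr compound exposure at 15 concentrations, with 10.0nM ICI-182,780 final present; cells express endogenous ER-alpha and carry four EREs upstream of luciferase.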

[3] = qHTS assay to identify small molecule agonists or antagonists of the thyroid stimulating hormone receptor (TSHR) signaling pathway - wild type cell line counter screen (AID 1259384; calls by dose curve)
Method in brief: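 Wild-type Hek293 cells, 800/well, 18 h at 37C, then compound with Ro20-1724 for 30 min RT. cAMP by HTRF (cAMP-d2/anti-cAMP cryptate), 1 h RT, fluorescence read. 15 concentrations, triplicates.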

[4] = molecular target: Thyrotropin receptor (Homo sapiens) (UniProt P16473); assay: qHTS assay to identify small molecule antagonists of the thyroid stimulating hormone receptor (TSHR) signaling pathway (AID 1259385; calls by dose curve; note: nearly all actives have a fitted effect of over 20% in size)
Thyrotropin receptor (Homo sapiens), sequence (P16473 whole entry, looked up): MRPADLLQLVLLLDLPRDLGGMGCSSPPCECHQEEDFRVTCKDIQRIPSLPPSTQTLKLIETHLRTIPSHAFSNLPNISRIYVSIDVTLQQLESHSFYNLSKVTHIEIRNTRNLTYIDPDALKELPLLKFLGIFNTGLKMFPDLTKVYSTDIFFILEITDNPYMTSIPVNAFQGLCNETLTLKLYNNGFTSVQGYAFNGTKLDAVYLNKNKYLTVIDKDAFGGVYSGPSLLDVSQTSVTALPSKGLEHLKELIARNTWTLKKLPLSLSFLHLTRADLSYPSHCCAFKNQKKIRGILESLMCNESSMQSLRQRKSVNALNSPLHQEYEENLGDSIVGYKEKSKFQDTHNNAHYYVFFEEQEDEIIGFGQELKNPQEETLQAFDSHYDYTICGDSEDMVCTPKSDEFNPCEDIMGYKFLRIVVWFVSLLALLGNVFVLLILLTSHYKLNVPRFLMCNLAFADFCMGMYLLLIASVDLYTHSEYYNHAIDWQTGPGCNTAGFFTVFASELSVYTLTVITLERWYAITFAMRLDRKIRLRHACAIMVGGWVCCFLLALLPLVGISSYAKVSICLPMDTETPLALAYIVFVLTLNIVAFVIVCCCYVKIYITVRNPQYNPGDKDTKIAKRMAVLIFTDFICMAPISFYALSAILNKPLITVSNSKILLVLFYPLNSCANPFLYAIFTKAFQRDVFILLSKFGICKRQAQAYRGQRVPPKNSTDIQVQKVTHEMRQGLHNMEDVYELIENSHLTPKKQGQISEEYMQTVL
Method in brief: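 TSHR-HEK293 cells (800/well) plated 18 h, then compounds with Ro20-1724 and TSH at 1.5 ng/mL final, 30 min at room temperature. cAMP quantified by HTRF (cAMP-d2/anti-cAMP-cryptate, 1 h); 15 concentrations in triplicate.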

[5] = qHTS assay to identify small molecule agonists of the estrogen receptor alpha (ER-alpha) signaling pathway in the presence of an antagonist - cell viability counter screen (AID 1259386);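 note: series mostly up to about 92 µM; cells exposed to compounds for 22 h at 37 °C before the viability read; nearly all actives have a fitted effect of over 30% in size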
Method in brief: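 Read-out: CellTiter-Fluor fluorescence after 1hr reagent incubation, measured in the same wells as the luciferase readout. VM7Luc4E2 cells were exposed to 15 compound concentrations with 10.0nM ICI-182,780 for 22hr at 37C.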

[6] = molecular target: Progesterone receptor (Homo sapiens) (UniProt P06401); assay: qHTS assay to identify small molecule agonists of the progesterone receptor (PR) signaling pathway (AID 1346784; calls by dose curve; note: nearly all actives have a fitted effect of over 30% in size)
Progesterone receptor (Homo sapiens), sequence (P06401 whole entry, looked up): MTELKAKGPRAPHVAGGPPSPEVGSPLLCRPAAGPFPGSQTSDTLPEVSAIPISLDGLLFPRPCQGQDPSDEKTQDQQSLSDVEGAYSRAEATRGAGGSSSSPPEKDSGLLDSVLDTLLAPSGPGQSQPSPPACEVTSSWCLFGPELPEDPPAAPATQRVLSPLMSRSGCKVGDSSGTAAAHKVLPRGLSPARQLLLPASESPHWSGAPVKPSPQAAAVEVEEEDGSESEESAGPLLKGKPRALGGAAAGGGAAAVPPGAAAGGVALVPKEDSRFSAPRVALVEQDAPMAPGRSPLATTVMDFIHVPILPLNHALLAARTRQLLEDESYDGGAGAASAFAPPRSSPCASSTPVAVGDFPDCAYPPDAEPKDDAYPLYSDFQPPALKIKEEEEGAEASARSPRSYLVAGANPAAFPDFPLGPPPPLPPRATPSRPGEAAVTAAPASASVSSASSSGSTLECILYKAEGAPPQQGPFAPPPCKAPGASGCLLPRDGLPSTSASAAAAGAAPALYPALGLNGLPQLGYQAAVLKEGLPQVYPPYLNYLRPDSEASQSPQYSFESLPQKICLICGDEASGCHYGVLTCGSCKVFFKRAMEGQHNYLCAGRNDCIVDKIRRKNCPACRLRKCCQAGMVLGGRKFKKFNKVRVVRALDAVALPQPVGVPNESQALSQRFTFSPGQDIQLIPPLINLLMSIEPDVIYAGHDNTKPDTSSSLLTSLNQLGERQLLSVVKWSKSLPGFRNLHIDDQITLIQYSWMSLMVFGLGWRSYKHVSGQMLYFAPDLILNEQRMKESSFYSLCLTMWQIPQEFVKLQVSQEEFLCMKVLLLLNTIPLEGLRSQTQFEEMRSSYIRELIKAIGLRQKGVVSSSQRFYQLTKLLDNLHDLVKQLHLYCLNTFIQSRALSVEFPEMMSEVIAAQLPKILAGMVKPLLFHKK
Method in brief: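 HEK 293T PR-UAS-bla reporter cells, 2% charcoal-stripped FBS; 6 hr settle at 37C/5% CO2, compound (DMSO) 16 hr, LiveBLAzer B/G FRET substrate 2 hr RT, fluorescence intensity read.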

[7] = molecular target: Progesterone receptor (Homo sapiens) (UniProt P06401); assay: qHTS assay to identify small molecule antagonists of the progesterone receptor (PR) signaling pathway (AID 1346795; active = well fitted inhibition curve with a large enough effect in the signal ratio in the repeat runs, not every such curve was filed as active; the % refers to the signal ratio)
Method in brief: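 Beta-lactamase reporter, HEK293T PR-UAS-bla line; 2% charcoal-stripped FBS; 6 hr pre-incubation, 37C/5% CO2. Compound + R5020 1 nM final, 16 hr. LiveBLAzer B/G FRET substrate, 2 hr RT; fluorescence intensity read.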

[8] = qHTS assay to identify small molecule antagonists of the progesterone receptor (PR) signaling pathway - cell viability counter screen (AID 1346798); note: series mostly up to about 92 µM; nearly all actives have a fitted effect of over 50% in size
Method in brief: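 Luminescence readout (CellTiter-Glo, 30 min, RT) of viability in PR-UAS-bla HEK293T cells exposed to compound and R5020 agonist for 16 hr at 37C, 5% CO2; run in the same wells as the beta-lactamase reporter read.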

[9] = qHTS assay to identify small molecule agonists of the progesterone receptor (PR) signaling pathway - cell viability counter screen (AID 1346799; calls by dose curve; note: nearly all actives have a fitted effect of over 45% in size)
Method in brief: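 HEK293T PR-UAS-bla, 3,000 cells/well, 2% charcoal-stripped FBS; 6 h settle, compound 16 h at 37C/5% CO2; LiveBLAzer 2 h RT, then CellTiter-Glo 30 min RT, luminescence read.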

[10] = qHTS assay to identify small molecule antagonists of the TGF-beta/Smad signaling pathway - cell viability counter screen (AID 1346824); note: nearly all actives have a fitted effect of over 50% in size
Method in brief: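 SBE-bla HEK 293T cells, incubated overnight, then compound plus 0.25 ng/mL TGF-beta1 (stock added) for 5 hr at 37 C. Viability was read in the same wells by CellTiter-Glo luminescence after 30 min at room temperature.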

[11] = qHTS assay to identify small molecule agonists of the TGF-beta/Smad signaling pathway - cell viability counter screen (AID 1346829); note: top concentration of the series differs between compounds; nearly all actives have a fitted effect of over 45% in size
Method in brief: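 Compound-treated SBE-bla HEK 293T cells (5 hr, 37 C) were assessed for viability with CellTiter-Glo in parallel with the reporter read.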

[12] = qHTS assay to identify small molecule agonists of the TGF-beta/Smad signaling pathway (AID 1346859; active = well fitted activation curve with a large enough effect in the signal ratio in the repeat runs, not every such curve was filed as active; the % refers to the signal ratio; note: series mostly up to about 77 µM)
Method in brief: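 Read-out: fluorescence at 460 and 530 nm (405 nm excitation) after a 2 hr room-temperature incubation with beta-lactamase FRET substrate. SBE-bla HEK 293T cells had been treated with test compounds for 5 hr at 37 C.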

[13] = molecular target: Thyrotropin-releasing hormone receptor (Homo sapiens) (UniProt P34981); assay: qHTS assay to identify small molecule antagonists of the thyrotropin-releasing hormone receptor (TRHR) signaling pathway (AID 1346877; active = well fitted inhibition curve with a large enough effect in the repeat runs, not every such curve was filed as active; note: series mostly up to about 51 µM)
Thyrotropin-releasing hormone receptor (Homo sapiens), sequence (P34981 whole entry, looked up): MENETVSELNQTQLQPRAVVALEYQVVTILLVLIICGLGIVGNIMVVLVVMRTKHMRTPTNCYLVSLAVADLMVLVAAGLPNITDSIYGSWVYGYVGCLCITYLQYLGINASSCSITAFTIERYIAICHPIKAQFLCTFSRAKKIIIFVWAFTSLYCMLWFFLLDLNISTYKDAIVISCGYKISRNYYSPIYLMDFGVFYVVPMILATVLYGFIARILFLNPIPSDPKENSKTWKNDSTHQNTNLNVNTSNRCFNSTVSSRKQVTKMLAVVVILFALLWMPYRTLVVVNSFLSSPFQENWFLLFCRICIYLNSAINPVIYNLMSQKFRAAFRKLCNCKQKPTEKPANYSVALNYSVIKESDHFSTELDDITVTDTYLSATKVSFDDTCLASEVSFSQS
Method in brief: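 HEK293/TRHR cells, 18 h, 37 °C; Ca2+ dye 2 h; cpd 5 min RT; TRH 1 nM final; fluorescence read 3 min, 1 s intervals; 15 concs, triplicate.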

[14] = Human pregnane X receptor (PXR) small molecule agonists, qHTS cell viability counter screen (AID 1346977); note: nearly all actives have a fitted effect of over 50% in size
Method in brief: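 Fluorescence read-out (CellTiter-Fluor) of viability in PXR-Luc HepG2 cells, multiplexed with the luciferase agonist read. Compounds in DMSO added after 5hr plating; 24hr total exposure at 37C, 5% CO2.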

[15] = Caspase-3/7 induction in HepG2 cells by small molecules, qHTS assay (AID 1346978); note: nearly all actives have a fitted effect of over 15% in size
Method in brief: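 Wild-type HepG2 cells, 2,000/well, settled 5 hr at 37 C and 5% CO2, then compound-treated for 17 hr; caspase-3/7 activity read by luminescent Caspase-Glo 3/7 after 30 min at room temperature.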

[16] = Caspase-3/7 induction in CHO-K1 cells by small molecules, qHTS cell viability counter screen (AID 1346979); note: nearly all actives have a fitted effect of over 35% in size
Method in brief: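 CHO-K1 wt, 1,500 cells/well; 5hr pre-incubation 37C/5% CO2; compound pin transfer (DMSO); 16hr exposure; CellTiter-Fluor added, 1hr, fluorescence read.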

[17] = Caspase-3/7 induction in CHO-K1 cells by small molecules, qHTS assay (AID 1346980); note: nearly all actives have a fitted effect of over 15% in size
Method in brief: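 Wild-type CHO-K1 cells exposed to compounds for 17hr at 37 C, 5% CO2. Caspase-3/7 activity then measured by Caspase-Glo 3/7 luminescence after 30min at room temperature.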

[18] = Caspase-3/7 induction in HepG2 cells by small molecules, qHTS cell viability counter screen (AID 1346981); note: series mostly up to about 92 µM; nearly all actives have a fitted effect of over 30% in size
Method in brief: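 Fluorescence read-out of live-cell protease activity (CellTiter-Fluor) after 1 hr with reagent. This was measured in the same wells as the caspase-3/7 luminescence, on HepG2 cells exposed to DMSO-dissolved compounds for 16 hr at 37 C.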

[19] = molecular target: Androgen receptor (Homo sapiens) (UniProt P10275); assay: qHTS assay to identify small molecule agonists of the androgen receptor (AR) signaling pathway in the presence of an antagonist (AID 1259381; calls by dose curve; note: nearly all actives have a fitted effect of over 15% in size)
Androgen receptor (Homo sapiens), sequence (P10275 whole entry, looked up): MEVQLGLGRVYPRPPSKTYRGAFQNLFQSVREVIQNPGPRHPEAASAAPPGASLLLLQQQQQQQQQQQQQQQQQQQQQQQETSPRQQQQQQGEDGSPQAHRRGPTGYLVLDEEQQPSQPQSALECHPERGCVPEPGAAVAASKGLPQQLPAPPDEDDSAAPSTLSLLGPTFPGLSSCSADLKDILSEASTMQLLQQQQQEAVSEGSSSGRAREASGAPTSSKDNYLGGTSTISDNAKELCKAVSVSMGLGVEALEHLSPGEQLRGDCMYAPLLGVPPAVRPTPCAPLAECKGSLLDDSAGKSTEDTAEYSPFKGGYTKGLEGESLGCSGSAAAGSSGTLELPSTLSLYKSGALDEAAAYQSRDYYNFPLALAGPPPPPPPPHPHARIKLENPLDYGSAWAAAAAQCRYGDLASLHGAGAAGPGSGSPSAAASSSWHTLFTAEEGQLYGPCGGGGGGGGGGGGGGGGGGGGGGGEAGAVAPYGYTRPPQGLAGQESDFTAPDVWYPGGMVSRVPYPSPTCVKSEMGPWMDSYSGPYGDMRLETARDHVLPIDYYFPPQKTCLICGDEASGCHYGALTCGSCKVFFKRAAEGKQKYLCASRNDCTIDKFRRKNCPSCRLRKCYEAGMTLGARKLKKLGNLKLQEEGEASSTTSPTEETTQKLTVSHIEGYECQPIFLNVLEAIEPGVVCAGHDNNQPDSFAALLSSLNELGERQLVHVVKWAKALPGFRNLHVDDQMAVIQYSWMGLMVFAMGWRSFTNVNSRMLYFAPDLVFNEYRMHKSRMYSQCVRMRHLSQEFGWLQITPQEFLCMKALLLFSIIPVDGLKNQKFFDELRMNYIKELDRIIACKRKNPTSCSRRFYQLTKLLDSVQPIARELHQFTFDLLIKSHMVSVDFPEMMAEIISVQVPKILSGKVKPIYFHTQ
Method in brief: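 Luciferase read-out (ONE-Glo, 30min room temperature) in MDA-kb2 MMTV-reporter cells; agonist mode run in presence of AR antagonist nilutamide, 3.0uM final. Compounds tested as 15-point series, 16hr exposure at 37C, 0% CO2.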

[20] = molecular target: Thyrotropin-releasing hormone receptor (Homo sapiens) (UniProt P34981); assay: qHTS assay to identify small molecule agonists of the thyrotropin-releasing hormone receptor (TRHR) signaling pathway (AID 1346891; calls by dose curve;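 note: HEK293 cells expressing TRHR with calcium dye readout; series mostly up to about 58 µM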)
Method in brief: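 HEK293/TRHR cells, 1500 per well, 18 h 37 °C; Ca dye 2 h 37 °C; pin-tool compound addition (agonist mode); kinetic fluorescence 3 min, 1 s reads; 15 concentrations, triplicate.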
% is set by controls: 0 for no effect and ±100 for the full control effect.

CC(C)Nc1ccccc1
inactive: outcome [1] | Potency [2] | outcome [3] | outcome [4] | outcome [5] | Potency [6] | Potency [7] | outcome [8] | outcome [9] | outcome [10] | outcome [11] | outcome [12] | outcome [13] | outcome [14] | outcome [15] | Potency [16] | outcome [17] | outcome [18]

C=CC/C=C/C
inactive: outcome [1] | Potency [2] | outcome [3] | outcome [4] | outcome [5] | Potency [6] | Potency [7] | outcome [8] | outcome [9] | outcome [10] | outcome [11] | outcome [12] | outcome [13] | outcome [14] | outcome [15] | Potency [16] | outcome [17] | outcome [18]

CC(=O)N[C@@H](CO)C(=O)N[C@@H](CC(=O)O)C(=O)N[C@@H](CCCCN)C(=O)N1CCC[C@H]1C(=O)O (Ac-SDKP-OH)
inactive: outcome [19] | outcome [5] | Potency [6] | Potency [7] | outcome [8] | outcome [9] | outcome [10] | outcome [11] | outcome [12] | outcome [13] | outcome [20] | outcome [14] | outcome [15] | Potency [16] | outcome [17] | outcome [18]

CCNC(=O)NCc1cccc(Cl)c1
inactive: outcome [1] | Potency [2] | outcome [3] | outcome [4] | outcome [5] | Potency [6] | Potency [7] | outcome [8] | outcome [9] | outcome [10] | outcome [11] | outcome [12] | outcome [14] | outcome [15] | outcome [17] | outcome [18]

C/C(CC(C)C)=N\O
inactive: outcome [1] | Potency [2] | outcome [3] | outcome [4] | outcome [5] | Potency [6] | Potency [7] | outcome [8] | outcome [9] | outcome [10] | outcome [11] | outcome [12] | outcome [13] | outcome [20] | outcome [14] | outcome [15] | Potency [16] | outcome [17] | outcome [18]

CCOCCOCC
inactive: outcome [1] | Potency [2] | outcome [3] | outcome [4] | outcome [5] | Potency [6] | Potency [7] | outcome [8] | outcome [9] | outcome [10] | outcome [11] | outcome [12] | outcome [14] | outcome [15] | Potency [16] | outcome [17] | outcome [18]

CC1(C)CC(OC(=O)CCCCCCCCC(=O)OC2CC(C)(C)NC(C)(C)C2)CC(C)(C)N1
inactive: activity change, negative = cytotoxicity [1] -21.6% [at 19 µM] | activation [2] -0.324% [at 19 µM] | cAMP activity change [3] -0.26% [at 18.9 µM] | activity change, negative = inhibition [4] -9.89% [at 19 µM] | activity change, negative = cytotoxicity [5] -0.743% [at 19 µM] | activation [6] 0.194% [at 19 µM] | activity change, negative = inhibition [7] 5.15% [at 18.9 µM] | activity change, negative = cytotoxicity [8] -13.3% [at 18.9 µM] | activity change, negative = cytotoxicity [9] 0.742% [at 19 µM] | viability change, negative = cytotoxic [10] -1.01% [at 15.8 µM] | activity change, negative = cytotoxicity [11] 11.9% [at 15.8 µM] | activation [12] 0.453% [at 15.8 µM] | activity, negative = inhibition [13] 0.698% [at 10.5 µM] | activation [20] 0.325% [at 11.8 µM] | caspase activation [15] 0.485% [at 19 µM] | activity change, negative = cytotoxicity [16] -1.35% [at 19 µM] | caspase-3/7 activation [17] -0.118% [at 19 µM] | activity change, negative = cytotoxicity [18] -0.861% [at 19 µM]

CC/C=C\CCOC(=O)c1ccccc1O
inactive: outcome [1] | Potency [2] | outcome [3] | outcome [4] | outcome [5] | Potency [6] | Potency [7] | outcome [8] | outcome [9] | outcome [10] | outcome [11] | outcome [12] | outcome [13] | outcome [20] | outcome [14] | outcome [15] | Potency [16] | outcome [17] | outcome [18]
